The results in this text go back to PubChem BioAssay (NCATS).

Results filed as inconclusive are left out. Where a structure was tested more than once in an assay, its records may differ in their call. Calls of active or inactive are those of the source. The call rests on the fitted dose curve; in most records, active means well fitted inhibition curve with a large enough effect; inconclusive means small, poorly fitted or top-dose-only effect; inactive means flat fitted curve, though single readings scatter.

Assay in all cases: qHTS profiling for inhibitors of Plasmodium falciparum proliferation (AID 504749); further: nearly all actives have a fitted effect of over 60% in size
Details in all cases: P. falciparum in erythrocytes, SYBR Green DNA, 72 h; series mostly up to 28.7 µM

The subject of test [1] is CP260. In a few lines:
(§1)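 SYBR Green fluorescence (ex 485 nm, em 535 nm) reports parasite DNA after 72 h compound exposure of infected red cells at 0.3% parasitemia, 2.5% hematocrit; signal normalized to 0.29 uM artemisinin and vehicle wells.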

In test [2] the test system is CP262. In a few lines: as §1
Test [3] deals with CP265. An outline of the steps: as §1
For test [4], the system named is CP266. In a few lines: as §1
The test system of test [5] is CP268. An outline of the steps: as §1
In test [6] the test system is CP269. An outline of the steps:
as §1

The test system of test [7] is CP286. An outline of the steps:
as §1

For test [8], the system named is CP291. An outline of the steps:
as §1

The subject of test [9] is CP297. An outline of the steps:
as §1

In test [10] the test system is CP305. In a few lines:
as §1

The subject of test [11] is CP315. An outline of the steps: as §1
In test [12] the test system is CP325. An outline of the steps:
as §1

Test [13] has as its system CP329. An outline of the steps:
as §1

In test [14] the test system is CP335. An outline of the steps: as §1
Test [15] deals with DFO2036. In a few lines:
as §1

Test [16] deals with ECU. In a few lines: as §1
Test [17] concerns DIV14. An outline of the steps: as §1
In test [18] the test system is Dd2. In a few lines:
as §1

In test [19] the test system is DIV17. An outline of the steps:
as §1

In test [20] the test system is DIV30. In a few lines: as §1
Potency means the concentration at half of the fitted maximal effect.

With `CCC(=O)O[C@@](Cc1ccccc1)(c1ccccc1)[C@@H](C)CN(C)C`, the Potency entry in test [1], in [2], in [3], in [4], in test [5] and in [6] was “inactive” throughout. The Potency entry in test [7], in test [8], in test [9], in test [10], in test [11] and in [12] was “inactive” each time. The Potency entry in [13], in test [14], in [15] and in test [16] was “inactive” each time.

For the compound `C=CCN=C=S`, the Potency result in test [1], in test [2], in [3], in test [4], in test [7] and in test [12] was “inactive” each time. Further, the Potency entry in [14], in test [15], in test [17], in test [18] and in [16] was “inactive” in each case.

Consider `NCC(O)c1cccc(O)c1` (centres undefined), for which the Potency entry in [1], in [2], in test [3], in test [5], in test [6] and in test [7] was “inactive” each time. Moreover, the Potency result in [8], in [9], in test [10], in test [11], in test [12] and in [13] was “inactive” each time. The Potency entry in test [14], in test [15], in test [17], in [19], in test [20] and in test [18] was “inactive” throughout. In addition, the Potency entry in test [16] is “inactive”.

In the case of `CC(C)Nc1ccc(Nc2ccccc2)cc1`, the Potency in [1] was 5.62 µM (active); in test [2] it was 4.78 µM (active); in test [3] it was 11.2 µM (active); in [4] it was 8.49 µM (active); in [5], 10.7 µM (active); in test [6], 6.75 µM (active). Besides, the Potency is 8.91 µM (active) in test [7]; 15.1 µM (active) in test [8]; 4.78 µM (active) in test [9]; 13.5 µM (active) in test [10]; 4.78 µM (active) in [11]; 6.01 µM (active) in test [12]. Also, the Potency in test [13] is 6.01 µM (active); in test [15] it was 5.01 µM (active); in test [17], 12 µM (active); in [19] it was 13.5 µM (active); in test [20] it was 4.78 µM (active); in test [18], 10 µM (active). Further, the Potency in [16] was 11.2 µM (active).

In the case of `O=C1CCCCC1CN1CCCCC1` (centres undefined), the Potency result in [1], in test [2], in [3], in test [4], in test [5] and in test [6] was “inactive” in each case. Moreover, the Potency entry in test [7], in [8], in test [9], in [10], in test [11] and in test [12] was “inactive” each time. For the same compound, the Potency entry in [13], in test [14], in test [15], in [17], in [19] and in test [20] was “inactive” each time. Moreover, the Potency result in [18] and in [16] was “inactive” throughout.

As to `CCCCCl`, the Potency entry in test [1], in [2], in test [3], in test [4], in test [5] and in [6] was “inactive” each time. Further, the Potency result in test [7], in [8], in test [9], in test [10], in [11] and in [12] was “inactive” in each case. The Potency entry in test [13], in test [14], in [15], in test [17], in test [19] and in test [20] was “inactive” in each case. The Potency entry in test [18] and in test [16] was “inactive” each time.

Turning to `CNC1(c2ccccc2Cl)CCCCC1=O` (centres undefined), the Potency entry in [1], in [2], in test [3], in test [4], in test [5] and in test [6] was “inactive” throughout. Besides, the Potency result in test [7], in test [8], in [9], in test [10], in test [11] and in test [12] was “inactive” in each case. Moreover, the Potency result in test [13], in test [14], in [15], in [20] and in test [16] was “inactive” in each case. In addition, the Potency in [17] is 9.53 µM (active) and inactive; in test [19], 13.5 µM (active).

For `O=C1CCO1`, the Potency result in test [1], in [2], in [3], in [4], in [5] and in [6] was “inactive” in each case. For the same compound, the Potency result in test [7], in test [8], in test [9], in [10], in test [11] and in test [12] was “inactive” in each case. Further, the Potency entry in [13], in test [14], in test [15], in test [17], in test [19] and in [20] was “inactive” throughout. For the same compound, the Potency result in test [18] and in test [16] was “inactive” in each case.

With `ClC=C(Cl)Cl`, the Potency entry in test [1], in [2], in [3], in test [4], in test [5] and in test [6] was “inactive” throughout. Further, the Potency result in test [7], in test [8], in test [9], in test [10], in test [11] and in [12] was “inactive” each time. The Potency entry in test [13], in test [14], in test [15], in test [17], in test [19] and in test [20] was “inactive” throughout. For the same compound, the Potency entry in test [18] and in test [16] was “inactive” in each case.

On to `C=CCN(C1=NCCN1)c1c(Cl)cccc1Cl`, for which the Potency result in [1], in test [2], in test [3], in test [4], in [5] and in [6] was “inactive” each time. Moreover, the Potency entry in [7], in test [9], in [10], in [11], in test [12] and in test [13] was “inactive” throughout. For the same compound, the Potency entry in [14], in test [15], in test [17], in test [19], in test [20] and in test [18] was “inactive” in each case. Also, in test [16], the Potency result was “inactive”.

Turning to `c1csc(C2(N3CCCCC3)CCCCC2)c1`, the Potency entry in test [1], in test [2], in test [3], in test [4], in test [5] and in [6] was “inactive” each time. Besides, the Potency result in test [7], in test [8], in test [9], in [10], in test [11] and in test [12] was “inactive” each time. The Potency entry in [13], in [14], in [15], in [19], in [20] and in test [16] was “inactive” each time.

On to `Oc1cc(Cl)c(Cl)cc1Cl`, for which the Potency entry in [1], in test [2], in test [3], in [4], in test [5] and in [6] was “inactive” throughout. Also, the Potency entry in test [7], in test [8], in [9], in [10], in [11] and in test [12] was “inactive” in each case. Further, the Potency result in test [13], in [14], in test [15], in test [20], in [18] and in test [16] was “inactive” each time.

Consider `CCOC(=O)c1ccccc1C(=O)OCC`, for which the Potency result in test [1], in test [2], in [3], in test [4], in test [5] and in test [6] was “inactive” throughout. The Potency result in [7], in [8], in [9], in test [10], in test [11] and in test [12] was “inactive” each time. Also, the Potency result in test [13], in test [14], in test [15], in [17], in [19] and in test [20] was “inactive” in each case. In addition, the Potency result in test [18] and in test [16] was “inactive” in each case.

As for `COCC(C)N(C(=O)CCl)c1c(C)csc1C` (centres undefined), the Potency result in test [1], in [2], in [3], in test [4], in test [5] and in test [6] was “inactive” each time. Further, the Potency entry in test [7], in test [8], in [10], in [11], in test [12] and in test [13] was “inactive” each time. Besides, the Potency entry in test [14], in [15], in test [17], in test [19], in test [18] and in test [16] was “inactive” throughout.

Take `CCCC(=O)OC(C(Cl)(Cl)Cl)P(=O)(OC)OC` (centres undefined): the Potency entry in [1], in [2], in test [3], in test [4], in test [5] and in [6] was “inactive” throughout. The Potency entry in test [7], in test [8], in [9], in test [10], in test [13] and in test [14] was “inactive” in each case. For the same compound, the Potency entry in test [15], in test [17], in [19], in test [20], in test [18] and in test [16] was “inactive” throughout.

In the case of `O=c1[nH]cc(N(CCCl)CCCl)c(=O)[nH]1`, the Potency entry in [1], in test [2], in [3], in [4], in [5] and in [6] was “inactive” each time. Also, the Potency entry in [7], in test [8], in [9], in test [10], in [11] and in [13] was “inactive” throughout. Also, the Potency entry in test [14], in test [15], in [17], in test [19], in test [20] and in [18] was “inactive” each time. In addition, the Potency entry in [16] is “inactive”.
